Reference: PubChem BioAssay AID1259417 (TB Discovery Research, Infectious Disease Research Institute, 2018)
Screen size: about 1,100 compounds; about 760 (69%) were called active. No rule for the calls is given here. The set was probably picked from earlier hits. The list shows a part of the results.

Assay: M. tuberculosis growth inhibition, HTS (AID 1259417);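 also: bacteria grown with compound for 5 days at 37 °C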
Details: stronger effect = higher value, concentration not given here
[1] = M. tuberculosis DsRed fluorescence growth inhibition
[2] = M. tuberculosis growth inhibition

SMILES | inhibition [1] | inhibition [2] [%]
Clc1ccc(OCCCCn2ccnc2)c(Br)c1 | 98.8% (active) | 99.3
Cc1cc(-c2csc(Nc3ccc(S(N)(=O)=O)cc3)n2)ccc1F | 12% (inactive) | 9.99
CCc1c(C)sc(NC(=O)c2c(F)c(F)c(F)c(F)c2F)c1C(=O)OC(C)C | 98.2% (active) | 95.8
CC(NC(=O)Nc1cccc(C(F)(F)F)c1)C1CC2CCC1C2 (configuration not stated) | 98.8% (active) | 99.4
COCCCNC(=O)c1c(NC(=O)c2ccc(C(C)(C)C)cc2)sc2c1CCCC2 | 15.2% (inactive) | -1.37
CNc1nc(N2CCc3ccccc32)ncc1F | 100% (active) | 99.7
Cc1cccc(OCc2nnc(SCC(=O)NCCc3ccccc3)o2)c1 | 92.7% (active) | 74.5
COC(=O)COc1ccc2c(=O)c(-c3ccccc3Cl)c(C)oc2c1 | 74.9% (active) | 95.5
CCCOc1ccccc1-c1nc(SCC(=O)OCC)n[nH]1 | 2.36% (active) | 37.9
CCOC(=O)c1c(C)oc2ccc(OC(=O)c3cccs3)cc12 | -0.261% (inactive) | 2.41
O=C(Nc1nnc(-c2ccc(Cl)cc2)o1)c1ccc([N+](=O)[O-])o1 | 98.3% (active) | 98.8
CCOC(=O)CSc1nnc(-c2cccc(Br)c2)o1 | 67.1% (active) | 85.8
Cc1ccc(C(=O)N2CCN(c3ccc(NC(=O)COc4c(C)cc(C)cc4Br)cc3)CC2)cc1 | -0.254% (inactive) | -20.4
CC(C)(C)c1ccc(C(=O)Nc2ccc(S(=O)(=O)Nc3nccs3)cc2)cc1Br | 1.5% (inactive) | -12.7
CCCCOc1ccc(S(=O)(=O)Nc2ccc(I)cc2)cc1 | -1.45% (inactive) | 17.1
Cc1nn(-c2nc3ccccc3[nH]2)c(N)c1-c1ccccc1 | 50.6% (active) | 84.2
CC(C)(C)c1ccc(-n2c(=O)[nH]c3c(C(N)=O)nc(CCc4ccccc4)nc32)cc1 | 2.16% (inactive) | -28.9
O=C(NCCc1ccc(Cl)cc1)C1CCC(CNc2c(N3CCCCC3)c(=O)c2=O)CC1 (configuration not stated) | 96.1% (active) | 90
O=C(c1cccs1)N(CCCn1ccnc1)c1nc2c(Cl)cccc2s1 | 91.1% (active) | 98.4
COc1ccc(OC(C)C(=O)Nc2ccc(Cl)cc2C)cc1 (configuration not stated) | 1.5% (inactive) | -1.86
COc1ccc(OCC(=O)Nc2cccc(Cl)c2)cc1 | 6.16% (inactive) | -19
CCOC(=O)c1c(NC(=O)c2c(F)c(F)c(F)c(F)c2F)sc(C(=O)OC)c1C | 99.4% (active) | 97.6
O=C(Nc1nnc(-c2ccc3c(c2)CCCC3)o1)c1cc(Cl)sc1Cl | 52.2% (active) | 48.6
C=CCc1cc(Cl)ccc1OCCCCn1ccnc1 | 100% (active) | 100

SMILES | inhibition [1] | inhibition [2] [%]
CCCCc1cc(=O)oc2cc(OC(C)C(=O)OCC)c(Cl)cc12 (configuration not stated) | 49.4% (active) | 93.7
Clc1ccc(OCCCCn2ccnc2)cc1Cl | 100% (active) | 99.3
Cc1cc(OCCCn2ccnc2)ccc1Cl | 98.9% (active) | 99.6
CCOC(=O)c1c(-c2ccccc2)csc1NC(=O)c1cc2ccccc2oc1=O | 7.43% (active) | 32.3
CCOC(=O)c1c(NC(=O)c2c(F)c(F)c(F)c(F)c2F)sc(C(N)=O)c1C | 98.6% (active) | 99.4
Cc1ccccc1OC(=O)c1sc2ccccc2c1Cl | 25.5% (active) | 64.7
COC(=O)COc1ccc(CSCC(=O)Nc2ccc3ccccc3c2)cc1 | 33.1% (active) | 58.5
C=CCOC(=O)COc1ccc2cc(-c3ccc(Cl)cc3)c(=O)oc2c1 | 98.9% (active) | 99.5
COc1ccc(-c2nsc(SCC(=O)NCc3ccco3)n2)cc1 | 93.1% (active) | 66.6
Cc1ccc(NC(=O)C23CC4CCC(CC(C4)C2)C3)cc1 | 99.7% (active) | 96.9
COC(=O)CSc1ccc2c(N)c(C(=O)OC)sc2c1 | 43.5% (active) | 77.1
Cc1ccc(-c2nnc(NC(=O)C3CC3)o2)c(C)c1 | 49.6% (active) | 76.4
O=C(c1ccccc1)c1ccc(OCC(O)Cn2cnc3ccccc32)cc1 (configuration not stated) | -0.545% (inactive) | -3.24
CCOc1ccc(Nc2nc(NCc3ccco3)c3ccccc3n2)cc1 | 65.7% (active) | 78.4
CCOC(=O)COc1ccc2c(=O)c(-c3ccc(OC)cc3)c(C)oc2c1 | 83.6% (active) | 94
CC(=O)c1cccc(Nc2cc(C)nc3c2ccc2ccccc23)c1 | 10.9% (inactive) | -33.8
CCC(C(=O)Nc1ccc(CC(=O)OC)cc1)c1ccccc1 (configuration not stated) | 70.5% (active) | 93.3
O=C(Oc1cccc2cccnc12)c1ccco1 | 101% (active) | 99.7
Cc1ccc(-c2nnc(NC(=O)c3nc4ccccc4s3)o2)c(C)c1 | 21.8% (active) | 89.7
COc1ccc(Cc2nn3c(-c4ccccc4)nnc3s2)cc1 | 100% (active) | 100
NC(=O)c1c(NC(=O)c2ccc(COc3ccccc3Cl)cc2)sc2c1CCCC2 | -7.68% (inactive) | -40
CCCCC(=O)Nc1nnc(-c2ccc(Br)cc2)o1 | 5.72% (inactive) | 15.5
CC(C)C(=O)Nc1nnc(-c2ccccc2)o1 | 1.9% (inactive) | 2.21
O=C(Nc1nnc(-c2ccco2)o1)c1cccc(C(F)(F)F)c1 | 88.4% (active) | 94.4

SMILES | inhibition [1] | inhibition [2] [%]
Clc1cc(Br)ccc1OCCCCn1ccnc1 | 99.4% (active) | 99.4
CCOC(=O)CSc1nnc(-c2ccc(Cl)cc2Cl)o1 | 78.6% (active) | 85.5
Cc1ccc(-c2nnc(SCC#CCOC(=O)c3ccco3)o2)cc1 | 35.7% (active) | 20.4
CCOC(=O)c1sc(NC(=O)CCSc2ccccc2)cc1C | 96.9% (active) | 84.1
Cc1cc(NC(=O)c2ccc([N+](=O)[O-])o2)c(C)cc1I | 88% (active) | 92
CCn1c(CNc2ccc(F)cc2)nnc1SCC(=O)OC1CCCCC1 | 0.628% (inactive) | -6.89
COc1cc(NC(=O)c2cc3ccccc3o2)ccc1NC(=O)c1ccccc1Cl | 2.65% (inactive) | -0.577
Cc1cccc(C(=O)Nc2sc3c(c2C(=O)N2CCCC2)CCC3)c1 | -0.854% (inactive) | -7.24
CCOC(=O)CSc1nnc(-c2cc(OC)c(OC)c(OC)c2)o1 | 85.2% (active) | 90.4
CCC(=O)N1CCN(c2ccc(Cl)cc2NC(=O)CC23CC4CC(CC(C4)C2)C3)CC1 | 6.85% (inactive) | 6.57
COc1ccccc1-c1coc2cc(OCC(=O)OC3CCCCC3)ccc2c1=O | 40.7% (active) | 66.9
CCOC(=O)CSc1ncnc2c1cnn2-c1ccccc1 | 13.4% (active) | 70.7
CCCCc1cc(=O)oc2cc(OCC(=O)OCc3ccccc3)c(Cl)cc12 | 33.1% (active) | 73.7
CCOC(=O)CSc1nc(C#N)c(SCC(=O)OCC)s1 | 31.4% (active) | 80.2
COc1ccc(Nc2ccccc2N)cc1 | 96% (active) | 97.4
CC(=O)OCC#CCSc1nnc(-c2ccc(Br)cc2)o1 | 49.2% (active) | 48
COc1ccc(Cc2nnc(SCC(=O)NCc3ccco3)o2)cc1 | 32.4% (active) | 54.8
COc1ccc2nc(C)c3cc(C)oc3c2c1 | 99.8% (active) | 99.6
COC(=O)COc1ccc(-c2ccccc2)cc1 | 48.7% (active) | 85.1
COc1ccccc1-c1c(C)oc2cc(OCC(=O)OCc3ccccc3)ccc2c1=O | 28.7% (active) | 62.9
CCCCCCc1cc2cc(C(=O)NC)c(=N)oc2cc1O | -2.33% (inactive) | -16.9
Cc1ccc(-c2nnc3sc(CCc4ccccc4)nn23)cc1 | 100% (active) | 100
CCOC(=O)COc1ccc(C(=O)NC2CCCCC2)cc1 | 1.79% (inactive) | -15.3
COc1ccc(CCNc2nc(-c3ccccn3)cs2)cc1OC | 89.5% (active) | 78

SMILES | inhibition [1] | inhibition [2] [%]
Cc1cccc(Nc2nnc(SCC(=O)Nc3cccnc3Cl)s2)c1 | 3% (inactive) | 14.2
Cc1ccc(NC(=O)CSc2ccc(-c3ccccn3)nn2)cc1 | 89% (active) | 97.4
CCOC(=O)c1c(NC(=O)COc2ccc(C(C)C)cc2)sc2c1CCC2 | 44.6% (active) | 99.6
Cc1ccc(C(=O)Nc2nc(-c3ccccc3)c(-c3ccccc3)o2)cc1 | 80.4% (active) | 65.6
Oc1ccccc1-c1n[nH]c(/C=C/c2ccc(Cl)cc2)n1 | 2.06% (inactive) | -29.9
COC(=O)CSc1nnc(NC(=O)c2ccc(Cl)cc2)s1 | 88.6% (active) | 86.6
COc1cc(NC(=O)CC23CC4CC(CC(C4)C2)C3)ccc1NC(=O)c1ccco1 | -10.9% (inactive) | -3.8
c1ccc(-c2nnc(SCc3nnc(-c4cccs4)o3)o2)cc1 | -2.64% (inactive) | -5.86
COc1ccc(-c2nnc(SCC(=O)Nc3ccc([N+](=O)[O-])cc3)o2)cc1 | 23.1% (active) | 88.8
CCOC(=O)c1c(NC(=O)c2c(F)c(F)c(F)c(F)c2F)sc2c1CCCCC2 | 97.9% (active) | 96.2
CC(=N/N=C1\NC(=O)C(Cc2ccc(Cl)cc2)S1)c1ccc(F)cc1 (configuration not stated) | 5% (inactive) | -11.9
CCOC(=O)COc1ccc2c(C)c(CC(=O)OC)c(=O)oc2c1 | 11.2% (active) | 54.4
Cc1ccc(C(C)C)cc1OCCCCn1ccnc1 | 100% (active) | 99.6
O=C(Nc1nnc(-c2ccccc2Cl)o1)c1ccco1 | -3.23% (inactive) | -7.63
O=C(Nc1nnc(-c2cc(Cl)ccc2Cl)o1)c1ccc(Cl)s1 | -4.8% (inactive) | -10.4
FC(F)(F)c1ccccc1Nc1nc(-c2ccccn2)cs1 | 90.1% (active) | 86.1
CCCC(=O)Nc1nnc(-c2cc(C)ccc2C)o1 | 10.9% (active) | 48.8
O=C(OCC#CCSc1nnc(-c2ccc(Br)cc2)o1)c1cccs1 | 33.6% (active) | 31.6
Cc1ccc2nc(NCc3ccccc3)[nH]c2c1 | 43% (active) | 23.1
Cc1cc(Cl)ccc1NC(=O)CCc1ccc(S(=O)(=O)NC(C)C)cc1 | 94.8% (active) | 83.1
Cc1nc2ccc(C(=O)OCc3nnc(-c4ccccc4)o3)cc2nc1C | -4.41% (inactive) | 0.442
CCOC(=O)N1CCN(C(=O)CSc2nnc(-c3cc(OC)cc(OC)c3)o2)CC1 | 24.7% (inactive) | 11.7
Cc1cc(C)nc(N=C(N)Nc2cc(Cl)ccc2Oc2ccccc2)n1 | 97.1% (active) | 99.6
CCn1ccnc1CN(C)Cc1cn(-c2cc(C)ccc2C)nc1-c1ccccc1 | 16.9% (inactive) | 8.97
